# Measurements: PubChem BioAssay AID624125 (The Scripps Research Institute Molecular Screening Center, 2012)
# “And” between values parts separate entries of the source, which are not always exact repeats. Equal values may be shown once. Hit rate of the full screen: of about 360,000 compounds, about 2,600 (0.72%) were called active. The entries come from a sample that favours actives as a whole. A number with no mark means an inactive call.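 The calls were made as follows: active = inhibition above its plate's cutoff, the mean inhibition of sample wells plus 3 SD (cut at about 27% in these data); inactive = the rest.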
# Target: Muscarinic acetylcholine receptor M4 (Homo sapiens) (UniProt P08173)
# Experiment: human M4 muscarinic receptor antagonists, primary screen, CHO cells, Fluo-8 calcium fluorescence (AID 624125);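 also: 0% = acetylcholine EC80 with DMSO and 100% = DMSO without agonist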
# Settings: CHO-hM4 cells, ACh EC80, Fluo-8 calcium fluorescence; at 3 µM; active compounds read high
# Sequence of Muscarinic acetylcholine receptor M4 (Homo sapiens) (P08173 whole entry, looked up): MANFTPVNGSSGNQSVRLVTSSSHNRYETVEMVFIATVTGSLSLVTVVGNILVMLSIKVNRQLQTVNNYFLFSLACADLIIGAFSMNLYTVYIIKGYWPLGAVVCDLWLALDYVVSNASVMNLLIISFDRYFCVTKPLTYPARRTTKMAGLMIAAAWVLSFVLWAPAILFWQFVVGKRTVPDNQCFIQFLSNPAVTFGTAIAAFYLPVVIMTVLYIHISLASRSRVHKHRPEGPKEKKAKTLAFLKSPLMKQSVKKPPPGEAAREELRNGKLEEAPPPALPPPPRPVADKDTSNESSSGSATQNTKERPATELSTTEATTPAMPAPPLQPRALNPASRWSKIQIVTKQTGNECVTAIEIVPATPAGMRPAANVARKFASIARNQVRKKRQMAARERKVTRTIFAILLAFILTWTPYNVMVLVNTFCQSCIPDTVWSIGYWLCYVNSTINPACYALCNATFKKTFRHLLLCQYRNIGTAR
row,Compound,inhibition
1,Cc1ccc(C)c(N2CCN(C(=O)Cn3ncn4cccc4c3=O)CC2)c1,-6.41%
2,CC(=O)c1ccc(N2CCN(C(=O)c3ccc4nc[nH]c4c3)CC2)cc1,4.68%
3,Cc1nc2sc(C(=O)c3ccccc3)c(N)c2c2c1CCCC2,29.8% (active)
4,Cc1ccc(OCCCC(=O)N2CCOCC2)c(C)c1,-1.8%
5,CC(C)(C)C(=O)/C(C#N)=C/c1ccc(O)cc1,3.63%
6,CC(=O)N[C@@H](C)C(=O)N1CCC(n2nccc2NC(=O)CCCc2ccccc2)CC1,-1.73%
7,Cc1cc2cc(CNC(=O)c3cccs3)ccc2[nH]1,-4.44%
8,Cc1ccc(C2Nc3ccccc3C(=O)N2CCN2CCNC2=O)cc1 (stereo not drawn),-5.69%
9,COc1cccc(CC(=NO)c2cccc(OC)c2)c1,-5.79%
10,CC(OC(=O)c1ccc(NS(=O)(=O)c2ccc3[nH]c(=O)[nH]c3c2)cc1)C(=O)Nc1cccc(Cl)c1Cl (stereo not drawn),5.91%
11,COc1ccc(-c2cn(-c3ccc(C)cc3)c(=O)n2CC(=O)Nc2ccc(OC)c(OC)c2)cc1,4.43%
12,C#C[C@]1(O)CC[C@H]2[C@@H]3CCC4=CC(=O)CC[C@@H]4[C@H]3CC[C@@]21CC,-4.91% and 3.68%
13,CCOc1ccc(CN2CCN(Cc3ccc(C)o3)CC2CCO)cc1 (stereo not drawn),1.46%
14,COc1cc(/C=C2\SC(=O)NC2=O)ccc1OCc1ccc(Cl)nc1,-5.37%
15,Cc1cccc(C)c1NC(=O)c1ccc(CN2CCc3ccccc3C2)cc1,12.8%
16,Cc1cc([N+](=O)[O-])c(=O)[nH]c1C,3.71%
17,CCNC(=S)N(CCN(CC)CC)Cc1cc2cc3c(cc2[nH]c1=O)OCO3,1.79%
18,CN(C(=O)CN(CCO)CC(=O)N(C)C(C)(C)Cc1ccccc1)C(C)(C)Cc1ccccc1,28.1% (active)
19,O=C(OCc1nnc(-c2ccccc2)o1)c1ccc2c(c1)C(=O)N(CCc1ccccc1)C2=O,-2.43%
20,O=C(Nc1ccc(F)cc1)c1cc2c(s1)CCCC2,1.82%
21,CCc1ccc(/C=N/NC(=O)c2nnn(-c3nonc3N)c2CN2CCc3ccccc32)cc1,6.06%
22,CN1C(=O)CC(N2CCN(c3ccccn3)CC2)C1=O (stereo not drawn),2.5%
23,CC(C)[C@@H]1COC(c2cccc(C3=N[C@H](C(C)C)CO3)c2)=N1,7.38%
24,Cc1ccc2cc(C#N)c(NCCNC(=S)NCCCN3CCOCC3)nc2c1,-4.3%

row,Compound,inhibition
1,COc1cc2c(cc1OC)C(c1cccc([N+](=O)[O-])c1)=NCC2,-14.9%
2,CCOc1ccc(N(CC)S(=O)(=O)c2cccc3nsnc23)cc1,4.82%
3,O=C1CSC(c2ccc(Cl)cc2)N1 (stereo not drawn),27.7% (active)
4,COC(=O)C1=C(N)Oc2cc(C)[nH]c(=O)c2C1c1ccc(Cl)cc1 (stereo not drawn),0.29%
5,COc1ccc(C(=O)Oc2ccc(-c3nnco3)cc2)cc1S(=O)(=O)N1CCOCC1,-11.2%
6,CC(=O)c1c(C)[nH]c(C(=O)COC(=O)c2cccc(S(=O)(=O)N(C)c3ccccc3)c2)c1C,54.5% (active)
7,CCOc1ccccc1NC(=S)C(=C([O-])c1ccc2c(c1)OCCO2)[n+]1ccc(CC)cc1,-1.01%
8,O=C(O)C(c1ccccc1)C1(O)CCCCC1 (stereo not drawn),-13.2%
9,CCc1nc2c(OCc3ccc(C(F)(F)F)cc3)cccn2c1N(C)C(=O)CC(C)C,3.96%
10,CCCC(=O)N1CCC1(C)C(=O)Nc1ccc(-n2cncn2)cc1 (stereo not drawn),-7.42%
11,CC1CN(S(=O)(=O)c2ccccc2)C(C)CN1S(=O)(=O)c1ccccc1 (stereo not drawn),-4.76%
12,Cc1sc2nc(CSCC(=O)Nc3c(Cl)cccc3Cl)[nH]c(=O)c2c1C,-1.67%
13,CCOc1ccc(NS(=O)(=O)c2ccc(C(=O)NC3CCN(Cc4ccccc4)CC3)cc2)cc1,6.63%
14,CCN(CC)Cc1nc2sc(C)c(C)c2c(=O)[nH]1,34.7% (active)
15,Cc1cc(=O)oc2cc(NC(=O)C3CC(=O)N(Cc4ccccc4)C3)ccc12 (stereo not drawn),-0.59%
16,COc1cc(/C=C(/NC(=O)c2ccccc2)C(=O)Nc2cccc(O)c2)c([N+](=O)[O-])cc1OC,-11.4%
17,CN(C)c1ccc(/C=C2\NC(=S)N(Cc3ccccc3)C2=O)cc1,44.5% (active)
18,CCOC(=O)c1nnn(-c2nonc2-n2cccc2)c1CN1CCC(C(=O)OCC)CC1,0.5%
19,Cc1onc(-c2ccccc2)c1-c1nnc(COC(=O)c2ccc(N(C)C)cc2)o1,62.4% (active)
20,Cc1nn(CC(=O)NCC2CCCO2)c(=O)c2cc3ccccc3n12 (stereo not drawn),-2.94%
21,O=C(O)C(=Cc1ccccc1[N+](=O)[O-])c1ccccc1,-15.2%
22,Cc1nn(-c2ccccc2)c2c1c(C)c(CCC(=O)NCC1CCCO1)c(=O)n2C (stereo not drawn),-9.84%
23,CCN(CC)c1ccc(/C=N/NC(=O)c2cnccn2)c(O)c1,33.1% (active)
24,Cc1ccc(NC(=O)CN2CCc3ccccc3C2)cc1C,1.35%
